This is part of a sample that, as a whole, favours compounds with a hit. Of some 83,000 tested, about 20% had one in any assay.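 96-well plates, one dose, 48 hours. Percent growth reported; active if below 10.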 The source made the active and inactive calls.
Key:
Test in all cases: NCI-60 one-dose screen, 48 h (100 = growth as untreated, 0 = no growth, -100 = all killed)
Conditions in all cases: 10 µM unless noted
[1] = test system: NCI-H23 lung
[2] = test system: NCI-H226 lung
[3] = test system: NCI-H322M lung
[4] = test system: HOP-62 NSCLC
[5] = test system: NCI-H460 lung
[6] = test system: HOP-92 NSCLC
[7] = test system: NCI-H522 lung
[8] = test system: A549/ATCC NSCLC
[9] = test system: 786-0 renal
[10] = test system: COLO 205 colon

Measured: growth

CCCCOc1nc2ccc(Cl)cc2cc1/C=C/C(=O)/C=C/c1ccc(OC)cc1
inactive: [1] 95.9% | [2] 99.6% | [3] 95.6% | [4] 110% | [5] 98.4% | [6] 93.4% | [7] 77.5% | [8] 92.1% | [9] 110% | [10] 93.1%

CN(C)c1ccc(/C=c2\s/c(=C\C(=O)C(C)(C)C)[nH]c2=O)cc1
inactive: [1] 98% | [2] 101% | [3] 86.7% | [4] 101% | [5] 104% | [6] 94.5% | [7] 78.1% | [8] 79.7% | [9] 93.2% | [10] 97.7%

CCCCCCCC(=O)SCC/C=C/[C@@H]1CC(=O)NCc2nc(cs2)C2=N[C@@](C)(CS2)C(=O)N[C@@H](C(C)C)C(=O)N1
inactive: [1] 16.5% | [4] 12.1% | [9] 17.2%
active: [2] 3.64% | [3] 1.39% | [5] 9.84% | [6] -10.5% | [7] -27.4% | [8] 0.822% | [10] -71.8%

COc1cc2ncnc(Oc3ccc(NC(=O)Nc4ccc(C5(C#N)CCCC5)cc4)c4ccccc34)c2cc1OC
inactive: [1] 47.6% | [2] 80.3% | [3] 66.7% | [4] 41.5% | [5] 19.3% | [7] 37.8% | [8] 25.6% | [10] 82.5%
active: [6] -39.8% | [9] -40.7%

COc1ccc2c(c1)OC(N)=C(C#N)C2c1ccc(F)c(F)c1 (stereo not given)
active: [7] -12.6%
inactive: [1] 48.2% | [2] 69.2% | [3] 51.4% | [4] 44.9% | [5] 14.4% | [6] 76.3% | [8] 37.1% | [9] 41.4% | [10] 10.3%

COc1ccc(-c2coc3c(CO)c(O)ccc3c2=O)cc1
inactive: [1] 79.5% | [2] 61.7% | [3] 52.9% | [4] 53% | [5] 32.7% | [6] 55.8% | [7] 67.2% | [8] 90.5% | [9] 90.3% | [10] 115%

COC(=O)CCCNS(=O)(=O)c1cc(C(=O)Nc2ccc(NC(=O)c3cc(S(=O)(=O)NCCCC(=O)OC)c(O)c(O)c3O)cc2)c(O)c(O)c1O
inactive: [1] 92.4% | [2] 98.4% | [3] 89.4% | [4] 98.5% | [5] 97.3% | [6] 115% | [7] 86.1% | [8] 83.2% | [9] 112% | [10] 114%

CCc1ccc(C2=C/C(=C/c3ccc(Cl)cc3)C(=O)N2CCc2ccc(S(N)(=O)=O)cc2)cc1
active: [5] 2.69% | [7] 5.98% | [10] -35.4%
inactive: [1] 34.4% | [2] 29.2% | [3] 54.3% | [4] 34.1% | [6] 15.1% | [8] 13.7% | [9] 40%

O=[N+]([O-])c1ccc(NS(=O)(=O)c2ccccc2)c2ccccc12
active: [6] 1.99%
inactive: [1] 34.3% | [2] 59.4% | [3] 71.9% | [4] 50.6% | [5] 38.2% | [7] 18.2% | [8] 57.1% | [9] 51.5% | [10] 59.1%

O=[N+]([O-])c1ccccc1NC1c2ccccc2Oc2ccccc21
inactive: [1] 79.1% | [2] 78% | [3] 74.6% | [4] 70% | [5] 15.1% | [6] 48.4% | [7] 26.3% | [8] 44.9% | [9] 94.5% | [10] 69.3%

COc1ccc(-c2nnc(SCC(=O)Nc3ccc(C(=O)/C=C/c4ccccc4)cc3)o2)cc1OC
inactive: [1] 88% | [2] 89% | [3] 90.8% | [4] 119% | [5] 103% | [6] 105% | [7] 91.4% | [8] 97.7% | [9] 101% | [10] 113%

CNC(=O)NN
inactive: [1] 98.2% | [2] 103% | [3] 103% | [4] 94.7% | [5] 105% | [6] 82.5% | [7] 104% | [8] 98.9% | [9] 107% | [10] 94.5%

O=C(Nc1cccc(-n2ccc3c(NC(=O)c4ccccc4)nccc32)c1)c1cccc(C(F)(F)F)c1
inactive: [1] 20.8% | [2] 35.6% | [3] 34.2% | [4] 36.4% | [6] 40.3%
active: [5] 3.05% | [7] -45.2% | [8] 7.84% | [9] -14.6% | [10] -44.5%

Cc1ccc(NC(=O)CN2CCOCC2)cc1Cl
inactive: [1] 101% | [2] 92.8% | [3] 93.4% | [4] 91% | [5] 100% | [6] 80.8% | [7] 76.5% | [8] 95.3% | [9] 95% | [10] 102%

CN1CCN(Cn2nc(-c3cc(F)c(Cl)cc3Cl)n(/N=C/c3ccc(N(C)C)cc3)c2=S)CC1
inactive: [1] 98% | [2] 101% | [3] 83.1% | [4] 56% | [5] 115% | [6] 84.5% | [7] 69% | [8] 106% | [9] 93.3% | [10] 103%

O=[N+]([O-])c1cccc(C(c2ccccc2)c2ccccc2)c1
inactive: [1] 87.5% | [2] 76.9% | [3] 90.6% | [4] 88.7% | [5] 87.5% | [6] 63.9% | [7] 79.1% | [8] 87.7% | [9] 97.3% | [10] 95.2%

Cc1ccc2[nH]c3nc4cccnc4c(C)c3c2c1
inactive: [1] 36.5% | [2] 77.9% | [3] 44.4% | [4] 63.2% | [5] 11.4% | [6] 115% | [7] 70.3% | [8] 74.5% | [9] 107% | [10] 101%

CCOc1ccc(NC2=C(Cl)C(=O)c3ccccc3C2=O)cc1
inactive: [1] 39.6% | [2] 101% | [3] 105% | [4] 95.1% | [5] 97.9% | [6] 78.6% | [7] 62.7% | [8] 97% | [9] 94.7% | [10] 108%

O=C(Cn1c2ccccc2c2ccncc21)N/N=C\c1ccc2ccccc2c1
active: [5] 5.42% | [6] -7.39% | [8] -10.1% | [9] -3.98%
inactive: [1] 55% | [2] 31.9% | [3] 39.1% | [4] 19.8% | [7] 38% | [10] 31.6%

COc1cc(-c2nc3sc(C)cn3c2/C=C2\C(=O)Nc3ccccc32)c(Br)c(OC)c1OC
inactive: [1] 74.4% | [2] 80.1% | [3] 55.8% | [4] 26% | [6] 44.2% | [8] 50.3% | [9] 22.9% | [10] 52.7%
active: [5] 8.76% | [7] -10.6%

COc1cc(Cn2cc3c(c2)-c2onc(CO)c2CC3)cc(OC)c1OC
inactive: [1] 92.7% | [2] 81.5% | [3] 85.1% | [4] 85.7% | [5] 93.6% | [6] 67% | [7] 87.7% | [8] 99.8% | [9] 90.9% | [10] 107%

O=C(Nc1ccc(-n2cc(-c3ccncc3)c(-c3ccc(O)c(Cl)c3)n2)cc1)c1cc(Cl)cc(Cl)c1
active: [9] -42.1%
inactive: [1] 59.2% | [2] 89.1% | [3] 50.1% | [4] 45.5% | [5] 22.3% | [6] 42% | [7] 22% | [8] 35.9% | [10] 91.1%

O=C(Nc1ccc(-n2ccc3c(NC(=O)c4ccccc4)nccc32)cc1)c1ccc(Cl)c(C(F)(F)F)c1
active: [5] -67% | [7] -0.6% | [8] -29.9%
inactive: [1] 64% | [2] 69.9% | [3] 66.1% | [4] 53.9% | [6] 46.5% | [9] 22.9% | [10] 37.2%

COc1cc(C(=O)NNC(=O)c2ccccc2C(=O)O)cc(OC)c1OC
inactive: [1] 15.9% | [2] 74.6% | [3] 80.7% | [4] 51.6% | [5] 11.9% | [6] 55.3% | [7] 32.2% | [8] 52.7% | [9] 38.8% | [10] 37.5%

Nc1nc(-c2cc3c(cc2Cl)NC(=O)/C3=C/c2ccc(Cl)cc2)cs1
inactive: [1] 49.1% | [2] 72.3% | [3] 59.7% | [4] 63% | [5] 53.1% | [6] 17.8% | [7] 17.3% | [8] 64.5% | [9] 43.7% | [10] 61.7%

Cn1c2ccccc2c2ssc(=S)c21
inactive: [1] 92.4% | [2] 105% | [3] 89.9% | [4] 110% | [5] 106% | [6] 88.6% | [7] 85.7% | [8] 99.7% | [9] 98.5% | [10] 116%

Cc1ccccc1C[P+](c1ccccc1)(c1ccccc1)c1ccccc1
inactive: [1] 11.6% | [2] 32.9% | [3] 57.7% | [4] 32.4% | [5] 21% | [8] 29.9% | [9] 40.7%
active: [6] -7.58% | [7] 0.342% | [10] 9.84%

Source: PubChem BioAssay (NCI)
